Measurements: the supplement of paper PMC10849652
The full data set covers some 7,900 targets. This sample favours those with a hit. About 0.6% of all pairs of compound and target were hits. A number with no mark means an inactive call.

What follows are targets tested with NC(=O)Nc1cc(-c2cccc(F)c2)sc1C(=O)N[C@H]1CCCNC1 (assay: log2 fold change, soluble protein after heating vs DMSO (PISA); higher = thermal stabilisation; K562 cells, 10 uM, 30 min; active = over 0.2 and 3.5 SD of the protein, either way, in both replicates (recomputed)).
Outline: (§1)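 Thermal stability values are relative to control samples and come from duplicates. They are expressed as log2 fold changes. For measurement, K562 cells (2×10^6 cells/mL) received 10 μM compound for 30 min, and aliquots were heated for 3 min over 48°C-58°C, pooled, and extracted at 4°C in PBS with 0.5% NP-40. Soluble protein, the supernatant after 21,000xg for 90 min, was quantified by TMTpro 16plex LC-MS/MS with equalised channel sums.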

Chain of UniProt Q6L8Q7 (Q6L8Q7 whole entry, looked up): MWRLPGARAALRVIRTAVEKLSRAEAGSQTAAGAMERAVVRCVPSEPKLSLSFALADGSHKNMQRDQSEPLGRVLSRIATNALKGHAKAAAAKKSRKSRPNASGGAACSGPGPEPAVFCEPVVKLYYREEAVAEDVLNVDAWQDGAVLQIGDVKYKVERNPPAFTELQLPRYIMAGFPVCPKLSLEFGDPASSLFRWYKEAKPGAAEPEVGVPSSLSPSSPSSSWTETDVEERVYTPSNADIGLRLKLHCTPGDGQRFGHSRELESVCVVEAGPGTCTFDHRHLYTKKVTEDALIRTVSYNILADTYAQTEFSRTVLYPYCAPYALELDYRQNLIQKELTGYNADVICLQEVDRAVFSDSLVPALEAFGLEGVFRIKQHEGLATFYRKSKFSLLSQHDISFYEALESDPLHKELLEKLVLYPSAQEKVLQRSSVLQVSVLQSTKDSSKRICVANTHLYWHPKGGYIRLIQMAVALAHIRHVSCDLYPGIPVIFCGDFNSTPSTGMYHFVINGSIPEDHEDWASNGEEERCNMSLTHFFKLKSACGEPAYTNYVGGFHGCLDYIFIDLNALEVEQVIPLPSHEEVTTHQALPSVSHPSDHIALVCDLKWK
Chain of UniProt Q15126 (Q15126 whole entry, looked up): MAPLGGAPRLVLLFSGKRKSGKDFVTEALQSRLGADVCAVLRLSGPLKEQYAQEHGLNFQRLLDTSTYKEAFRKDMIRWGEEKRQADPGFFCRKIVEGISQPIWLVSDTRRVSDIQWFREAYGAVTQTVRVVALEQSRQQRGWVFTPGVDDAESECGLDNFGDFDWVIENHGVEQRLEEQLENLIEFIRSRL
Chain of UniProt Q2TAL8 (Q2TAL8 whole entry, looked up): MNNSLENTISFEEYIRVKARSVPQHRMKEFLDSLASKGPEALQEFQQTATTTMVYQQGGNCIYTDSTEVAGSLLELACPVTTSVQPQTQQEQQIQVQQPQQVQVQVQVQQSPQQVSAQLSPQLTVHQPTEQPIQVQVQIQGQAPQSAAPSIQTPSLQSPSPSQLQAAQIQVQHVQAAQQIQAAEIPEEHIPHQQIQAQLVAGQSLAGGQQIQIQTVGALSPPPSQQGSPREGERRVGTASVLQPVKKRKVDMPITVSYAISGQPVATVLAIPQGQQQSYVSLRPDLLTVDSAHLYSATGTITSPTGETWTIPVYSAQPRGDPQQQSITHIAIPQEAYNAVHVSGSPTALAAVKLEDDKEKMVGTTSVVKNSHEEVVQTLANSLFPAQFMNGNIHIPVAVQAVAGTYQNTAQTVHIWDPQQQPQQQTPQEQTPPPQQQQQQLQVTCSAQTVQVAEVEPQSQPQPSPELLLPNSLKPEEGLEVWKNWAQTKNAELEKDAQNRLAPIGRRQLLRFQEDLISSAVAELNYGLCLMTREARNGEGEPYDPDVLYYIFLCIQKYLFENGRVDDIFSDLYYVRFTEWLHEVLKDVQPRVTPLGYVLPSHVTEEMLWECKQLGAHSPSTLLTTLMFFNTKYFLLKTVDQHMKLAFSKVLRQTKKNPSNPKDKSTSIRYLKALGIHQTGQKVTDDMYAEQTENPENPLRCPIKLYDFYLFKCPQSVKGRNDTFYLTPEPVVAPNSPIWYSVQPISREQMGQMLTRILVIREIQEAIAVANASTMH
Chain of UniProt Q8TCG2 (Q8TCG2 whole entry, looked up): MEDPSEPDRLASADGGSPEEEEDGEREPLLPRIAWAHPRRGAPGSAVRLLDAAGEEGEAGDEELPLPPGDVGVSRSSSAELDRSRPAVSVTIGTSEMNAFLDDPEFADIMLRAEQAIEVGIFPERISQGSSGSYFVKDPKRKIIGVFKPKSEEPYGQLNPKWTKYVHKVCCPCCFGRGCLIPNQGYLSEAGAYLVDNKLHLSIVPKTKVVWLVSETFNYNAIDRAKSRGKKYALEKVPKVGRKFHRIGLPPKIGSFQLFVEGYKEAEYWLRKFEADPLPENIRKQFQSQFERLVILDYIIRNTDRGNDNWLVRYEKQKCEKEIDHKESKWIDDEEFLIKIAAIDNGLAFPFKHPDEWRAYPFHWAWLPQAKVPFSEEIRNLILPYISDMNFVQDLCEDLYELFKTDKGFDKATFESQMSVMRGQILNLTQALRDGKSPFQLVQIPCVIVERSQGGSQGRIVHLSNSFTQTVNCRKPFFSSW
Chain of UniProt Q99541 (Q99541 whole entry, looked up): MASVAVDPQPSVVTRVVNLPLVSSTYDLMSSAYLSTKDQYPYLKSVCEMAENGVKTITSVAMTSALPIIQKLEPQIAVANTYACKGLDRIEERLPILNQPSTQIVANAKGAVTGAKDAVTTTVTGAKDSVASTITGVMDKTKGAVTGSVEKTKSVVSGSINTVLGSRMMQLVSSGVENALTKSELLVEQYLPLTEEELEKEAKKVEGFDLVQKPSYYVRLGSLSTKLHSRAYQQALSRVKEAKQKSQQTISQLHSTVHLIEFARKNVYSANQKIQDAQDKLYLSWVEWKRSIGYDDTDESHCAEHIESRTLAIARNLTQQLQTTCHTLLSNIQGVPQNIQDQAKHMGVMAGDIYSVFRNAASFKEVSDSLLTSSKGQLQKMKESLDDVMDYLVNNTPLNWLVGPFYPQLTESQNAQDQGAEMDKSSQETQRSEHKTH
Chain of UniProt P62191 (P62191 whole entry, looked up): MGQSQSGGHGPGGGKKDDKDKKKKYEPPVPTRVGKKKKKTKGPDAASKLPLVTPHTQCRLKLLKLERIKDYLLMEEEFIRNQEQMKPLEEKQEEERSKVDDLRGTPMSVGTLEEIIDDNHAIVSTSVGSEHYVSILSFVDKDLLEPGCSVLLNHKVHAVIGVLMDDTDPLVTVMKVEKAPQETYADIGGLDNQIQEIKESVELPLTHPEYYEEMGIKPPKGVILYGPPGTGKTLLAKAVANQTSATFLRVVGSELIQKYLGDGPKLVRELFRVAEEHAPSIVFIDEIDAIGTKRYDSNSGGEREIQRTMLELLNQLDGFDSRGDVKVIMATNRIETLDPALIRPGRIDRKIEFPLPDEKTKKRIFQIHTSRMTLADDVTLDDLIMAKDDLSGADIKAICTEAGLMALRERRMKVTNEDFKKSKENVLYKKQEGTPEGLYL
Chain of UniProt P49642 (P49642 whole entry, looked up): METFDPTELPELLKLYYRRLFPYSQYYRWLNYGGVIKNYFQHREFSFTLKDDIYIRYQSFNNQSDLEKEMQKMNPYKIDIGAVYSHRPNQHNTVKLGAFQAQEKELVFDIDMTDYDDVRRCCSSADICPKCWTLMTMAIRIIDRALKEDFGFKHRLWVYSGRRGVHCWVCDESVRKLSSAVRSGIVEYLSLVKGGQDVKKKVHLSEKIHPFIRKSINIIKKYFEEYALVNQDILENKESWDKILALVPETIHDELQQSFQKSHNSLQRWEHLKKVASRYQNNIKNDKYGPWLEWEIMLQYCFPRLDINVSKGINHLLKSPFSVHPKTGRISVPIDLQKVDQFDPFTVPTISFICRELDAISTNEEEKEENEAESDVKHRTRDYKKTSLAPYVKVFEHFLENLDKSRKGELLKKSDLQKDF
Chain of UniProt Q14289 (Q14289 whole entry, looked up): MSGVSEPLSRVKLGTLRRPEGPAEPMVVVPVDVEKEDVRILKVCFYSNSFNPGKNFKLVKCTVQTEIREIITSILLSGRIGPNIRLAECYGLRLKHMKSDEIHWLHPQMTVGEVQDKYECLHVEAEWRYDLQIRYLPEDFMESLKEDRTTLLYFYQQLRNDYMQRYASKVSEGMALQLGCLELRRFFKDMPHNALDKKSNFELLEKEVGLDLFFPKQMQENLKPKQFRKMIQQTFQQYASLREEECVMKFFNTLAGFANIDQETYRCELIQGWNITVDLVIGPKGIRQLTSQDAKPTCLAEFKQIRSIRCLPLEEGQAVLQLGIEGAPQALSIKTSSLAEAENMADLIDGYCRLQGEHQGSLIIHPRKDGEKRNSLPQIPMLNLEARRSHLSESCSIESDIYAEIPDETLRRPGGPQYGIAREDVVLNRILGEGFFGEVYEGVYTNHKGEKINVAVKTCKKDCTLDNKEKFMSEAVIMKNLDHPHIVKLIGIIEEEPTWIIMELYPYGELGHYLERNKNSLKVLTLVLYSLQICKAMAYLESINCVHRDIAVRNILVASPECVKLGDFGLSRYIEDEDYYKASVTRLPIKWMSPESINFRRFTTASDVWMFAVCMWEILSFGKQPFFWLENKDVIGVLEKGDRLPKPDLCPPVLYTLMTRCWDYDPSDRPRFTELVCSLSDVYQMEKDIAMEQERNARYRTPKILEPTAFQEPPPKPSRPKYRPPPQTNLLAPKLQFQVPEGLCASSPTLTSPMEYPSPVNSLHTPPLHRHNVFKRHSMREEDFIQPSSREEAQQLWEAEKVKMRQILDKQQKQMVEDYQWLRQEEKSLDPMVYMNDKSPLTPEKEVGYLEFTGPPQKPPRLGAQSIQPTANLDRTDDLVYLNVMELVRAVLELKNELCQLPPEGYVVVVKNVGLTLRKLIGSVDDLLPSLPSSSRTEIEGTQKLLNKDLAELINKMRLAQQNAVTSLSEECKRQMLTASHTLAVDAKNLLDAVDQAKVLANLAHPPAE
Chain of UniProt Q10713 (Q10713 whole entry, looked up): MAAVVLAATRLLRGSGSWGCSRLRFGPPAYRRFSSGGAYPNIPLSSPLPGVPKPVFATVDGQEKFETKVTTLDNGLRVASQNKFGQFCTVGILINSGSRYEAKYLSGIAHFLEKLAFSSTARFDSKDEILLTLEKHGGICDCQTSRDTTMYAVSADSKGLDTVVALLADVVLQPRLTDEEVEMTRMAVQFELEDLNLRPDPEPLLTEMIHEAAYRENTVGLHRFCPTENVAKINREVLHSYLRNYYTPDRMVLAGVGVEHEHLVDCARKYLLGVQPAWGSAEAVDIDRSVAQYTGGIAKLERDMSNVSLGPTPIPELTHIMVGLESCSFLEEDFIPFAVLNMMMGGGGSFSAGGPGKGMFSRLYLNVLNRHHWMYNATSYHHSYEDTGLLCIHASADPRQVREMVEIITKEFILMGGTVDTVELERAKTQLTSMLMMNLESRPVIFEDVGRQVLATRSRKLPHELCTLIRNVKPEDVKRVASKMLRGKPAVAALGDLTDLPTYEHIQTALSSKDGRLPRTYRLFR

| Target | log2 fold change |
| --- | --- |
| PMVK (UniProt Q15126) | -0.04 |
| PI4K2B (UniProt Q8TCG2) | 0.092 |
| PDE12 (UniProt Q6L8Q7) | -0.036 |
| POGZ (UniProt Q7Z3K3) | 0.009 |
| PLIN2 (UniProt Q99541) | 0.019 |
| PRKD3 (UniProt O94806) | -0.565 |
| PSMC4 (UniProt P43686) | 0.018 |
| QRICH1 (UniProt Q2TAL8) | -0.043 |
| PSMC1 (UniProt P62191) | 0.011 |
| PMPCA (UniProt Q10713) | -0.091 |
| PRIM1 (UniProt P49642) | -0.008 |
| PRKACB isoform 2 (UniProt P22694) | 0.078 |
| PTK2B (UniProt Q14289) | 0.076 |

Each target was assayed with NC(=O)c1cnc(N[C@@H]2CCCC[C@@H]2N)nc1Nc1cccc(-n2nccn2)c1 in the same assay as above.
Outline: as §1

| Target | log2 fold change |
| --- | --- |
| POLR3D (UniProt P05423) | 1.51 (active) |
| PRKCA (UniProt P17252) | -0.134 |
| POLR2C (UniProt P19387) | -0.026 |
| PRKD2 isoform 3 (UniProt Q9BZL6) | -0.217 |
| PHKA2 (UniProt P46019) | -0.112 |
| POLR2M (UniProt Q6EEV4) | -0.09 |
| PGGHG (UniProt Q32M88) | -0.155 |
| PTPMT1 (UniProt Q8WUK0) | -0.264 |
| PEX11B (UniProt O96011) | 0.052 |
| PDIK1L (UniProt Q8N165) | -0.025 |
| PCYT1B (UniProt Q9Y5K3) | -0.007 |
| PTP4A2 (UniProt Q12974) | -0.286 |
| PEF1 (UniProt Q9UBV8) | -0.026 |
| PHKA1 (UniProt P46020) | 0.046 |
| PISD (UniProt Q9UG56) | 0.019 |
| PDE6D (UniProt O43924) | -0.113 |
| PNPLA4 (UniProt P41247) | -0.118 |
| PSMD7 (UniProt P51665) | 0.001 |

| Target | log2 fold change |
| --- | --- |
| PNN (UniProt Q9H307) | -0.24 |
| PBX2 (UniProt P40425) | -0.016 |
| PPP2R5C isoform 4 (UniProt Q13362) | 0.079 |
| PIP4P1 isoform 2 (UniProt Q86T03) | 0.086 |
| QKI (UniProt Q96PU8) | -0.137 |
| PMVK (UniProt Q15126) | -0.001 |
| PI4K2B (UniProt Q8TCG2) | 0.704 (active) |
| PDE12 (UniProt Q6L8Q7) | 0.07 |
| POGZ (UniProt Q7Z3K3) | 0.167 |
| PLIN2 (UniProt Q99541) | -0.194 |
| PRKD3 (UniProt O94806) | -0.263 |
| PSMC4 (UniProt P43686) | -0.016 |
| QRICH1 (UniProt Q2TAL8) | -0.119 |
| PSMC1 (UniProt P62191) | 0.029 |
| PMPCA (UniProt Q10713) | -0.059 |
| PRIM1 (UniProt P49642) | -0.016 |
| PRKACB isoform 2 (UniProt P22694) | -0.11 |
| PTK2B (UniProt Q14289) | 0.091 |

The targets below were run with NC1(c2ccc(-c3nc4ccn5c(=O)[nH]nc5c4cc3-c3ccccc3)cc2)CCC1 in the same assay as above.
Outline: as §1

| Target | log2 fold change |
| --- | --- |
| POLR3D (UniProt P05423) | -0.115 |
| PRKCA (UniProt P17252) | -0.181 |
| POLR2C (UniProt P19387) | -0.131 |
| PRKD2 isoform 3 (UniProt Q9BZL6) | -0.074 |
| PHKA2 (UniProt P46019) | -0.157 |
| POLR2M (UniProt Q6EEV4) | -0.065 |
| PGGHG (UniProt Q32M88) | -0.051 |
| PTPMT1 (UniProt Q8WUK0) | -0.263 |
| PEX11B (UniProt O96011) | -0.03 |
| PDIK1L (UniProt Q8N165) | -0.075 |
| PCYT1B (UniProt Q9Y5K3) | -0.218 |
| PTP4A2 (UniProt Q12974) | 0.079 |
| PEF1 (UniProt Q9UBV8) | -0.219 |
| PHKA1 (UniProt P46020) | -0.202 |
| PISD (UniProt Q9UG56) | -0.009 |
| PDE6D (UniProt O43924) | 0.122 |
| PNPLA4 (UniProt P41247) | -0.357 |
| PSMD7 (UniProt P51665) | -0.035 |

| Target | log2 fold change |
| --- | --- |
| PNN (UniProt Q9H307) | 0.053 |
| PBX2 (UniProt P40425) | -0.203 |
| PPP2R5C isoform 4 (UniProt Q13362) | -0.064 |
| PIP4P1 isoform 2 (UniProt Q86T03) | -0.326 |
| QKI (UniProt Q96PU8) | -0.086 |
| PMVK (UniProt Q15126) | -0.114 |
| PI4K2B (UniProt Q8TCG2) | -0.08 |
| PDE12 (UniProt Q6L8Q7) | -0.069 |
| PLIN2 (UniProt Q99541) | -0.353 |
| PRKD3 (UniProt O94806) | -0.285 |
| PSMC4 (UniProt P43686) | 0.028 |
| QRICH1 (UniProt Q2TAL8) | -0.137 |
| PSMC1 (UniProt P62191) | 0.014 |
| PMPCA (UniProt Q10713) | -0.02 |
| PRIM1 (UniProt P49642) | -0.093 |
| PRKACB isoform 2 (UniProt P22694) | -0.173 |
| PTK2B (UniProt Q14289) | -0.13 |
